Assay results from PubChem BioAssay AID1974 (The Scripps Research Institute Molecular Screening Center, 2009).
The whole screen tested about 300,000 compounds, of which about 3,200 (1.1%) were called active.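 The calls were made as follows: active = inhibition above the campaign mean inhibition plus 3 SD (cut at about 35% in these data); inactive = the rest.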 This excerpt belongs to a sample that is enriched for actives.

Target: Glutathione S-transferase omega-1 (Homo sapiens) (UniProt P78417)
Assay: inhibitors of recombinant GSTO1, primary screen, counter-screen for RBBP9 inhibitor project, biochemical, fluorescence polarization (AID 1974);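 also: 0% = GSTO1-1 with DMSO and 100% = wells lacking GSTO1-1 enzyme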
Conditions: recombinant GSTO1, activity-based probe fluorescence polarization; at 5.96 µM; hits give high values

Chain of Glutathione S-transferase omega-1 (Homo sapiens) (P78417 whole entry, looked up): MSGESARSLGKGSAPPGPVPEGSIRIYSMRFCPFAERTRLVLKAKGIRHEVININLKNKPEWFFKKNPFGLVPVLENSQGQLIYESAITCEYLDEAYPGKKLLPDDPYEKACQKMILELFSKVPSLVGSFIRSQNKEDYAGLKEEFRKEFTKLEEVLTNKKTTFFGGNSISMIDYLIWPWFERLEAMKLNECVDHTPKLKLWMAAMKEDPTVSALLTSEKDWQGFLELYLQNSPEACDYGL

SMILES	inhibition
Cc1nn(C)c(C)c1NS(=O)(=O)c1ccc(OC(F)(F)F)cc1	5.1% (inactive)
CCOc1ccc(C(C)=O)cc1COC(=O)CN1C(=O)NC2(CCCC2)C1=O	10.1% (inactive)
CCN1CCN(c2ccc(S(=O)(=O)N3CCCCC3)cc2NC(=O)c2cccc(NC(C)=O)c2)CC1	0.88% (inactive)
COCC(=O)Nc1c(I)c(C(=O)NCC(O)CO)c(I)c(C(=O)N(C)CC(O)CO)c1I (stereo not given)	3.24% (inactive)
O=C(OCC(=O)N1CCCC1=O)c1cc(S(=O)(=O)N2CCOCC2)ccc1Cl	82% (active)
CC(C)(C)c1ccc(C(=O)NCCn2c(N)c(C#N)c3nc4ccccc4nc32)cc1	6.36% (inactive)
Cc1cc(Cl)c(S(=O)(=O)N(C)C)cc1OCC(N)=O	-3.27% (inactive)
O=C(Cc1ccccc1)Nc1cccc(NC(=O)c2ccccc2)c1	-4.68% (inactive)
O=C(N/N=C/c1c[nH]c2ccccc12)c1cc2ccccc2o1	-5.04% (inactive)
CC1=CC(C)(C)Nc2ccc(OC(=O)C(Cc3ccccc3)N3C(=O)C4CCCCC4C3=O)cc21 (stereo not given)	18.1% (inactive)
Cc1nn(-c2ccccc2)c2c1C(c1ccc(F)cc1)C(C#N)=C(N)O2 (stereo not given)	25.3% (inactive)
Cc1ccc(S(=O)(=O)N(C)c2ccc(OCC(=O)OCC(=O)N(CC#N)c3ccccc3)cc2)cc1	2.81% (inactive)
COc1ccc(-c2cc(=O)c3c(O)cc(O[C@@H]4O[C@H](CO[C@@H]5O[C@@H](C)[C@H](O)[C@@H](O)[C@H]5O)[C@@H](O)[C@H](O)[C@H]4O)cc3o2)cc1O	6.25% (inactive)
CC(=O)Nc1ccc(C(=O)Nc2cccc(S(=O)(=O)NC3=NCCC3)c2)cc1	0.43% (inactive)
CCOC(=O)c1c(C)oc2cc(Sc3ccccc3)c(O)c(O)c12	47.9% (active)
COc1ccc(N=C(C)c2sc3ccccc3c2O)cc1	3.42% (inactive)
CCOC(=O)c1cnc(-c2ccccc2)nc1Oc1ccc(C)cc1	2.24% (inactive)
O=C(Nc1cc2c3c(c1)CC(=O)N3CCC2)c1ccccc1F	-2.65% (inactive)
COc1ccc(NC(=O)CSc2nnc(Cc3ccccc3)c(=O)n2N)cc1	36.1% (active)
CS(=O)(=O)n1nc(-c2ccco2)nc1N	-5.37% (inactive)
CCCNC(=O)c1onc(CSc2ccc(F)cc2)c1C(=O)NC(C)C	-6.69% (inactive)
CCCc1nc2ccccc2c(=O)n1/N=C/c1ccc(O)c(O)c1	45.8% (active)
CC1=C(N2CCN(c3ncccn3)CC2)CCC1=O	-2.06% (inactive)
CN(C)C1=NC[C@H](Cc2ccccc2)N1CCc1ccc(F)cc1	0.73% (inactive)
CC(OC(=O)CNC(=O)c1cccc(F)c1)C(=O)NC1CCCCC1C (stereo not given)	3.44% (inactive)
CC(=O)c1c(C)[nH]c(C(=O)N2CCN(S(=O)(=O)c3ccc(F)c(F)c3)CC2)c1C	16.8% (inactive)
CCCC1C(=O)N2C(N(C)C)=Nc3ccc(C)cc3N2C1=O (stereo not given)	-1.7% (inactive)
COC(=O)CCCC1=CC2=CC(=O)C(C)(OC(=O)c3cccs3)C(=O)C2=CN1c1cccc(C#N)c1 (stereo not given)	10.6% (inactive)

SMILES	inhibition
Cc1csc(NC(=O)NC2(C(F)(F)F)Oc3ccccc3O2)n1	28.1% (inactive)
Cc1ccc(S(=O)(=O)N2[C@@H](c3cccc(Cl)c3)C(C(=O)O)=CC[C@H]2c2ccc(Cl)c(Cl)c2)cc1	-207% (inactive)
CC(C)N(Cc1ccccc1)C(=O)COC(=O)c1ccccc1SCC(=O)N1CCCC1	8.57% (inactive)
O=C1c2ccccc2C(=O)c2c1cccc2N1CCN(C/C=C/c2ccccc2)CC1	1.48% (inactive)
Cc1noc(C)c1C(=O)N1CCOCC1	-8.26% (inactive)
COc1ccc(S(=O)(=O)N2CCCCC2)cc1NC(=O)COc1ccccc1	-8.4% (inactive)
COc1ccc(CNC(=O)[C@@H]2CC=C[C@@H]3CCN(C4CC4)C(=O)[C@@H]32)cc1	-0.21% (inactive)
CCOC(=O)[C@H]1[C@H]2COc3ccc(Cl)cc3[C@@H]2N2C(=O)c3cc(C)ccc3NC(=O)[C@@]12C	1.13% (inactive)
COc1c(O)cc2oc(-c3ccc(O)c(O)c3)cc(=O)c2c1O	37% (active)
CCOC(=O)c1ccccc1NC(=O)c1c(N)n(C)c(=O)[nH]c1=O	-3.83% (inactive)
CCOC(=O)[C@H]1[C@H]2COc3ccc(OC)cc3[C@@H]2N2C(=O)c3ccc(F)cc3NC(=O)[C@@]12C	8.55% (inactive)
COc1cc(C(=O)NC2CCN(Cc3ccccc3)CC2)cc(Cl)c1OC(C)C	-0.77% (inactive)
O=C(COC(=O)CNS(=O)(=O)c1ccc(F)c(F)c1F)NC1CCCC1	14.3% (inactive)
O=C(OCc1nnc(-c2ccccc2)o1)c1cc(=O)[nH]c2ccccc12	8.64% (inactive)
CC(=O)CC(CC(=O)NC1CCCCC1)c1ccccc1 (stereo not given)	5.92% (inactive)
COc1ccc(S(=O)(=O)/N=C2\C=C(NS(=O)(=O)c3ccccc3)C(=O)c3ccccc32)cc1	58.3% (active)
O=C(Nc1cc(S(=O)(=O)N2CCOCC2)ccc1OCC(F)(F)F)c1ccc(N2CCCC2=O)cc1	6.19% (inactive)
CCN1CC=C2C(C#N)=C(N)C(C#N)(C#N)[C@H](c3ccoc3)[C@H]2C1	38% (active)
CCOC(=O)c1cc(Sc2ccccc2N)cc(C(=O)OCC)n1	8.34% (inactive)
CC1(C)Cc2ccccc2-c2nc(CN3CCOCC3)[nH]c(=O)c21	-0.05% (inactive)
COC(C[C@@H](O)C[C@H](O)[C@H](C)OCc1ccccc1)OC	3.16% (inactive)
CC(C)(C)C(=O)OCc1nc(-c2ccc(O)c(O)c2)cs1	37.1% (active)
COc1ccc(NC(=O)CCC(=O)N2CCN(S(=O)(=O)c3ccc(C)cc3)CC2)c(OC)c1	-6.89% (inactive)
C=CCNC(=O)c1cc(-c2ccccc2O)on1	3.47% (inactive)
COc1ccc(NS(=O)(=O)c2ccc(C)c(C(=O)NNC(=O)c3csc(N4CCOCC4)n3)c2)cc1	-5.75% (inactive)
COc1ccc2c(c1)OC(O)(C(F)(F)C(F)F)CC2=O (stereo not given)	42% (active)
CC1C(=O)Nc2ccccc2N1C(=O)c1ccc(F)cc1F (stereo not given)	52.8% (active)
